Only some compounds are listed: those with a hit (about 1.8% of all), similar ones and a draw of the others.
A3G deaminase = APOBEC3G DNA deaminase inhibitors, primary screen, biochemical, fluorescence, single-stranded DNA substrate, uHTS. DNA dC->dU-editing enzyme APOBEC-3G (Homo sapiens), Q9HC16. recombinant A3G, ssDNA deamination FAM/TAMRA fluorescence. inhibition, % at 20 µM. 330,000 tested, 0.28% active;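 active = inhibition of at least 40% at 20 µM, with no more than 30% in the related APOBEC3A deaminase screen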;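 also: plate controls were DMSO wells with A3G for no effect and wells lacking A3G enzyme for full effect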
Target sequence (Q9HC16 whole entry, looked up): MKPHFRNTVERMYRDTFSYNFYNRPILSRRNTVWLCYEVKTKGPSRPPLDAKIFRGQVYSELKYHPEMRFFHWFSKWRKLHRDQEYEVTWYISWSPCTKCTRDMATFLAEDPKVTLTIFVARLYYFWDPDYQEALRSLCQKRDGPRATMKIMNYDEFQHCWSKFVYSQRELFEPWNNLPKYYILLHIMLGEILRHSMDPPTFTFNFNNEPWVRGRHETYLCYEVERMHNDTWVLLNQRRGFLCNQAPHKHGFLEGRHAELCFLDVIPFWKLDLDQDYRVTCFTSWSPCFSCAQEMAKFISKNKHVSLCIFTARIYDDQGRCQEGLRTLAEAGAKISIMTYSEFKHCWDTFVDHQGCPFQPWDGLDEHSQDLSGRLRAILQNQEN
APOBEC3A inh = APOBEC3A ssDNA deaminase inhibitors, primary screen, selectivity assay for APOBEC3G inhibitor project, biochemical, FAM/TAMRA oligo cleavage fluorescence; recombinant A3A, FAM/TAMRA ssDNA deamination fluorescence; DNA dC->dU-editing enzyme APOBEC-3A (Homo sapiens), P31941; inhibition, % at 20 µM; 330,000 tested, 0.41% active;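 active = at least 40% inhibition at 20 µM here, with at most 30% in a related deaminase screen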;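 also: plate controls were A3A with DMSO for no effect and wells lacking A3A enzyme for full effect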
MIN6 prolif-1 = inducers of MIN6 beta-cell proliferation, primary screen, ATP luminescence, uHTS; MIN6 cells proliferation, ATPlite luminescence, 48 h; cells starved in 0.2% serum; 100% = growth in 10% serum; proliferation, % at 10 µM; 330,000 tested, 0.29% active; AID 2380, 2010;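 active = compounds whose signal lies at least 3.5 SD above the mean of all wells on their plate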;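 also: 0% = DMSO-treated cells in low-serum medium and 100% = 10% serum control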
NRP1-CendR mod = modulators of CendR peptide binding to NRP-1, primary screen, biochemical, fluorescence polarization, uHTS. AID 602438, 2012. Neuropilin-1 (Homo sapiens), O14786. inhibition, % at 25 µM. FAM-RPARPAR peptide binding to NRP-1. 360,000 tested, 0.85% active;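 active = inhibition or corrected inhibition above about 18%, plus a signal ratio from 0.5 to 1.5, limit read from the data, passing the limit was not always enough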
VLA-4 inh = inhibition in human VLA-4 binding assay, primary screen, VLA-4 allosteric modulator project, MLPCN library, flow cytometry, VLA-4 expressing cells; 330,000 tested, 0.2% active; AID 2557, 2010; ligand binding flow cytometry; Integrin alpha-4 (Homo sapiens), P13612; inhibition, % (about 7 µM as worked out from the volumes in the protocol); in the data active = inhibition above about 50%
MIN6 prolif-2 = inducers of beta-cell proliferation in MIN6, confirmation, MIN6 cells, mouse | shares compounds with MIN6 prolif-1 | 920 tested, under 10 active | ATPlite luminescence, 48 h; cells kept in 0.2% serum; scaled between 0.2% and 10% serum | proliferation increase, % at 50 µM | AID 463095, 2010;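 active = proliferation increase above 40% at any of the four tested concentrations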
An asterisk follows results filed as active; i = inactive; / = not tested or not shown.

SMILES	A3G deaminase	APOBEC3A inh	MIN6 prolif-1	NRP1-CendR mod	VLA-4 inh	MIN6 prolif-2
CC(C)Cn1c(N)c(/C=N/NC(=O)c2ccc(Cl)cc2)c(=O)n(C)c1=O	-6.7	1.5	6.5*	-1.5	-3.0	-0.6
CCC(C)Nc1nc(N)c([N+](=O)[O-])c(NCc2ccccc2)n1 (centres undefined)	-3.2	0.0	6.2*	9.9	25.4	-6.4
COc1cc(CCC(=O)OCC(=O)NCc2ccc(Cl)cc2)cc(OC)c1OC	23.6	4.6	-1.0	-6.9	-0.5	/
CC1(C)CCc2cc(S(=O)(=O)N3CCN(S(=O)(=O)c4c(F)cccc4F)CC3)ccc2O1	-5.7	0.3	-0.6	5.5	3.6	/
CC(C#N)(CCc1ccccn1)CCc1ccccn1	/	/	/	14.0	/	/
COc1ccc(/C=C/C(=O)Nc2cc(S(=O)(=O)N3CCOCC3)ccc2N2CCCC2)cc1OC	-8.9	-1.2	7.3*	2.8	15.5	1.0
CCOC(=O)C(CC)Sc1nc2c(c(=O)[nH]c(=O)n2C)n1C/C=C(/C)Cl (centres undefined)	-5.4	-3.7	5.4*	3.9	3.0	-6.2
COc1cccc(/C=N/NC(=O)CO/N=C(\C)c2cccs2)c1OC	1.3	2.8	4.6*	-0.4	0.5	-0.4
CCC(C)NC(=O)CCSc1ccc(C)cc1 (centres undefined)	-8.4	-2.8	0.0*	7.2	0.0	0.7
CCOC(=O)C1CCCN(C(=O)c2ccc(-c3ccc([N+](=O)[O-])cc3)o2)C1 (centres undefined)	-5.2	-4.1	-6.7	-4.9	6.5	/
COc1ccc(/C=N/n2cnc3c([nH]c4ccccc43)c2=O)cc1COc1ccccn1	14.4	6.4	8.3*	/	16.9	3.0
COc1ccccc1CNCC(=O)NCc1ccc(C)cc1	-3.7	-1.0	-1.2	-6.7	15.4	/
CCN1C(=O)/C(=C/c2ccc(C)o2)N(C)C1=S	9.1	-1.8	0.0*	7.4	i	-0.7
Cc1ccc(S(=O)(=O)N2CCCC2)cc1C(=O)N1CCC(C)CC1	-8.3	2.4	1.6	9.4	42.0	/
CC(=O)c1ccccc1NC(=O)COC(=O)/C(=C/c1ccccc1)n1nnnc1C	-2.9	1.7	-0.4	5.6	3.2	/
O=C1c2ccc(Oc3cccc([N+](=O)[O-])c3)cc2C(=O)N1c1ccccn1	-3.9	-1.1	-1.5	-1.5	-1.1	/
COc1ccccc1CNC(=O)CSc1ccc(-c2cccs2)nn1	-9.1	2.3	7.8*	-3.6	-0.7	-2.5
S=C(NCCN1CCOCC1)N/N=C/c1cccs1	-3.7	-5.5	10.4*	5.1	7.8	-6.4
O=C(N=C1SC2CS(=O)(=O)CC2N1Cc1ccccc1Cl)C1CCCO1 (centres undefined)	-3.5	-0.1	5.1	6.1	12.0	/
Cc1cccc(NC(=O)N2CCC(C(=O)c3ccc(F)cc3)CC2)c1	-6.3	-2.9	-2.5	-0.1	-4.5	/
O=C(O)c1ccccc1SC1CC(=O)N(C2CCCCC2)C1=O (centres undefined)	-8.6	-3.0	9.9*	3.9	-10.4	-6.4
O=[N+]([O-])c1ccccc1C=NNc1ccccc1	/	/	/	2.1	/	/
COc1cc2c(cc1OC)C(COc1ccccc1OC)N(C(=O)c1ccco1)CC2 (centres undefined)	-5.1	0.8	8.8*	-1.2	13.4	0.2
CCc1ccc(S(=O)(=O)Nc2nnc(N)s2)cc1	-4.8	2.6	-2.5	-5.4	0.1	/
CS(=O)(=O)N1CCC(C(=O)Nc2ccc(F)cc2F)CC1	-1.7	-2.2	5.7*	4.6	-15.6	0.7
N#CCC(=O)NNC(=S)NC(=O)C(c1ccccc1)c1ccccc1	-6.7	-0.3	-4.4	14.3	2.8	/
O=C(NC1CC1)c1ccc(-c2cnc3cccnn23)cc1	/	/	/	2.8	/	/
COC(=O)[C@@H](NC(=O)N1CCN(C(=O)C2COc3ccccc3O2)CC1)C(C)C (some centres undefined)	-3.9	3.6	-0.1	-4.0	16.4	/

Screens as filed in PubChem BioAssay.
